From PubChem BioAssay AID1159580 (chemical genetic matrix, 2015)
Out of some 5,500 compounds screened, about 2,000 (36%) were called active. Another 18% or so got no clear call; they are omitted. No stated cut-off is given here; in the data, active means normalized growth mostly below about 0.91 (no sharp cut-off); inconclusive means no clear call, values can overlap the other calls; inactive means mostly above about 0.92. Some of the results follow.

Test: chemical genetic growth profiling, strain panel (AID 1159580);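 further: tested at 20 µM; growth read once vehicle control cultures reached saturation at 30 °C; 1 = growth at the plate median or of vehicle wells; lower values mean less growth of the strain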
Settings: S. cerevisiae deletion strains, growth OD
[1] = locus YAL040C, strain CLN3, active compounds read low
[2] = locus YCL061C, strain MRC1 (second series), active compounds read low
[3] = locus YDR363W, strain ESC2, active compounds read low
[4] = locus YER002W, strain NOP16, active compounds read low
[5] = locus YNL175C, strain NOP13, active compounds read low
[6] = locus YNL197C, strain WHI3, active compounds read low
[7] = locus YNL224C, strain SQS1, active compounds read low
[8] = locus YOR083W, strain WHI5 (second series), active compounds read low
[9] = locus YPL241C, strain CIN2, active compounds read low

Measured: normalized growth

N#Cc1nccnc1N1CCN(C(=O)Nc2cc(Cl)cc(Cl)c2)CC1
inactive: locus YAR019C, strain CDC15, active compounds read low 0.963 | locus YBL105C, strain PKC1, active compounds read low 0.972 | locus YBR135W, strain CKS1, active compounds read low 0.947 | locus YBR136W, strain MEC1, active compounds read low 0.972 | locus YBR160W, strain CDC28, active compounds read low 0.965 | locus YDL017W, strain CDC7, active compounds read low 0.969 | locus YDL028C, strain MPS1, active compounds read low 0.965 | locus YDL101C, strain DUN1, active compounds read low 0.975 | locus YDL108W, strain KIN28, active compounds read low 0.968 | locus YDL132W, strain cdc53, active compounds read low 0.967 | locus YDL214C, strain PRR2, active compounds read low 0.955 | locus YDR052C, strain DBF4, active compounds read low 0.969 | locus YDR054C, strain cdc34, active compounds read low 0.952 | locus YDR226W, strain ADK1, active compounds read low 0.965 | locus YDR477W, strain SNF1, active compounds read low 0.923 | locus YER123W, strain YCK3, active compounds read low 0.946 | locus YER133W, strain GLC7, active compounds read low 0.967 | locus YFL009W, strain cdc4, active compounds read low 0.951 | locus YFL029C, strain CAK1, active compounds read low 0.958 | locus YFR003C, strain YPI1, active compounds read low 0.972 | locus YFR019W, strain FAB1, active compounds read low 0.947 | locus YFR028C, strain CDC14, active compounds read low 0.966 | locus YGR040W, strain KSS1, active compounds read low 0.946 | locus YGR052W, strain FMP48, active compounds read low 1.05 | locus YGR092W, strain DBF2, active compounds read low 0.896 | locus YHR079C, strain IRE1, active compounds read low 0.739 | locus YHR082C, strain KSP1, active compounds read low 0.964 | locus YHR205W, strain SCH9, active compounds read low 0.946 | locus YIL147C, strain SLN1, active compounds read low 0.966 | locus YJL095W, strain BCK1, active compounds read low 0.824 | locus YJL128C, strain PBS2, active compounds read low 0.954 | locus YJL157C, strain FAR1, active compounds read low 0.925 | locus YJR016C, strain ILV3, active compounds read low 0.952 | locus YJR066W, strain TOR1 (second series), active compounds read low 0.934 | locus YJR066W, strain TOR1, active compounds read low 0.891 | locus YKL048C, strain ELM1, active compounds read low 0.959 | locus YKL067W, strain YNK1, active compounds read low 0.959 | locus YKL101W, strain HSL1, active compounds read low 0.938 | locus YKL193C, strain SDS22, active compounds read low 0.961 | locus YKL203C, strain TOR2, active compounds read low 0.985 | locus YLR113W, strain HOG1, active compounds read low 0.892 | locus YLR133W, strain CKI1, active compounds read low 0.942 | locus YLR403W, strain SFP1, active compounds read low 0.949 | locus YML070W, strain DAK1, active compounds read low 0.94 | locus YMR001C, strain CDC5, active compounds read low 0.968 | locus YMR205C, strain PFK2 (second series), active compounds read low 0.947 | locus YMR277W, strain FCP1, active compounds read low 0.97 | locus YNL006W, strain LST8, active compounds read low 0.961 | locus YNL020C, strain ARK1, active compounds read low 0.934 | locus YNL161W, strain CBK1, active compounds read low 0.961 | locus YNL183C, strain NPR1, active compounds read low 0.952 | locus YNL207W, strain RIO2, active compounds read low 0.971 | locus YNL222W, strain SSU72, active compounds read low 0.967 | locus YNL307C, strain MCK1 (second series), active compounds read low 0.941 | locus YOL078W, strain AVO1, active compounds read low 0.961 | locus YOL136C, strain PFK27, active compounds read low 0.924 | locus YOR061W, strain CKA2, active compounds read low 0.931 | locus YOR119C, strain RIO1, active compounds read low 1.02 | locus YOR231W, strain MKK1, active compounds read low 0.883 | locus YOR329C, strain SCD5, active compounds read low 0.971 | locus YPL031C, strain PHO85, active compounds read low 0.9 | locus YPL153C, strain RAD53, active compounds read low 0.906 | locus YPL204W, strain HRR25, active compounds read low 0.915 | locus YPL209C, strain IPL1, active compounds read low 0.974 | locus YPL256C, strain CLN2, active compounds read low 0.922 | locus YPR025C, strain CCL1, active compounds read low 0.959 | locus YPR106W, strain ISR1, active compounds read low 0.986 | locus YPR111W, strain DBF20, active compounds read low 0.958 | strain NNK1, active compounds read low 0.973 | strain TSCII, active compounds read low 0.953
active: locus YHR030C, strain SLT2, active compounds read low 0.714

COc1ccccc1N1CCN(CCN(C(=O)c2ccc(I)cc2)c2ccccn2)CC1
inactive: [1] 0.976 | [2] 0.988 | [3] 0.943 | [4] 1.01 | locus YGR229C, strain SMI1, active compounds read low 0.984 | [5] 0.983 | [6] 0.996 | [7] 0.987 | locus YNL322C, strain KRE1, active compounds read low 0.977 | [8] 0.997 | locus YPL055C, strain LGE1, active compounds read low 0.964 | [9] 0.995

COc1ccccc1N1CCN(CCN(C(=O)C2CCCCC2)c2ccccn2)CC1
inactive: [1] 0.99 | [2] 1.01 | [3] 1.01 | [4] 1.01 | locus YJR075W, strain HOC1, active compounds read low 1.01 | locus YMR263W, strain SAP30, active compounds read low 0.997 | locus YMR307W, strain GAS1, active compounds read low 0.993 | locus YNL128W, strain TEP1, active compounds read low 1.01 | locus YNL153C, strain GIM3, active compounds read low 1.01 | [5] 0.999 | [6] 1 | [7] 1 | [8] 1.05 | [9] 1.01
